From PubChem BioAssay (Tox21)
Inconclusive results are not listed. A call without a number means that no potency is given here. Some compounds were tested as several samples or in several runs, with calls that do not always agree. Active and inactive are the calls of the source. Unless noted, calls follow the shape of the full dose curve.

How the values were obtained:
[1] = Nuclear factor erythroid 2-related factor 2/antioxidant responsive element (Nrf2/ARE) small molecule agonists: qHTS cell viability counter screen in human keratinocytes (AID 1919968; active = well fitted curve in the direction sought with a large enough effect in the repeat runs; an effect the other way counts as inactive or inconclusive; also: nearly all actives have a fitted effect of over 55% in size; also: potency is read from the fitted curve at half-maximal effect)
Method in brief: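 Fluorescence read-out from CellTiter-Fluor after 1 h at 37 C. Wells held HaCaT-derived ARE-luciferase reporter cells (1,500/well) treated 23 h with DMSO-dissolved compounds. Run in the same wells as the luciferase agonist read.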

[2] = Nuclear factor erythroid 2-related factor 2/antioxidant responsive element (Nrf2/ARE) small molecule agonists: luciferase reporter gene qHTS assay in human keratinocytes (AID 1919969); also: nearly all actives have a fitted effect of over 35% in size; also: potency is read from the fitted curve at half-maximal effect
[3] = target: Gonadotropin-releasing hormone receptor (Homo sapiens) (UniProt P30968); assay: Human gonadotropin-releasing hormone receptor (GnRHR) small molecule agonists, calcium flux assay in GnRHR-HEK293 cells (AID 1920063); also: nearly all actives have a fitted effect of over 35% in size
Gonadotropin-releasing hormone receptor (Homo sapiens), sequence (P30968 whole entry, looked up): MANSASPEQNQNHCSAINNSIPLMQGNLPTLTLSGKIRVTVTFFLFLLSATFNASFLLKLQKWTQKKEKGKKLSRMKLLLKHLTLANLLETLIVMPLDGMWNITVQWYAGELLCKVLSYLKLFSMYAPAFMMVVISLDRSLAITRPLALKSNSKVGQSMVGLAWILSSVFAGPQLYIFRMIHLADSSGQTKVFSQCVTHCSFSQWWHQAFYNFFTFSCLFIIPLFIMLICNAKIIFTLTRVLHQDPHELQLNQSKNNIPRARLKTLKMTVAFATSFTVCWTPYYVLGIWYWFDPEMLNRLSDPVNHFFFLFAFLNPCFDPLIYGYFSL
Method in brief: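 Calcium-dye fluorescence, Ex/Em=480/540, recorded every 1 sec over 3 min after compound addition to GnRHR-HEK293 cells. Cells had been seeded 18 hours earlier and dye-loaded for 1 hour at 37 C. Fifteen concentrations, triplicates.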

[4] = target: KiSS-1 receptor (Homo sapiens) (UniProt Q969F8); assay: Human kisspeptin (KISS1R) small molecule agonists, calcium flux assay in KISS1R-HEK293 cells (AID 1920064; active = well fitted curve in the direction sought with a large enough effect in the repeat runs; an effect the other way counts as inactive or inconclusive)
KiSS-1 receptor (Homo sapiens), sequence (Q969F8 whole entry, looked up): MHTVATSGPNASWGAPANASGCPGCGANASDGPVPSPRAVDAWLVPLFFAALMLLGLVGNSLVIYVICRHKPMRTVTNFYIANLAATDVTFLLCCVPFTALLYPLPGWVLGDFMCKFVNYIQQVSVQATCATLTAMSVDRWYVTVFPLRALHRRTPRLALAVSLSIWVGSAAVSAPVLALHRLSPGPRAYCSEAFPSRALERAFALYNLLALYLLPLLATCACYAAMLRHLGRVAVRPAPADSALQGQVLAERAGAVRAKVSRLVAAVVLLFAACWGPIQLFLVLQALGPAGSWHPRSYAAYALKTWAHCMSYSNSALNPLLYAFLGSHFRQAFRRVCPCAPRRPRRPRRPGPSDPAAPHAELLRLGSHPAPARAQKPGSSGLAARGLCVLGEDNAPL
Method in brief: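 Calcium flux read-out: kinetic fluorescence at Ex/Em=480/540, 1 s intervals over 3 min, after pin-tool compound addition to dye-loaded KISS1R-HEK293 cells. Fifteen concentrations, triplicates.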

[5] = G protein-coupled receptor (GPCR) small molecule agonists, calcium flux assay: HEK293 wild type cell line counter screen (AID 1920065)
Method in brief: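 Agonist mode; 18 h seeding at 37 C, 1 h dye load at 37 C; compounds pinned from DMSO, ATP as positive control; kinetic fluorescence 480/540 nm, 3 min, 1 s reads; 15 concentrations, triplicate.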

[6] = p53 small molecule agonists, cell-based qHTS assay with human liver microsomes: qHTS cell viability counter screen (AID 1963579); also: nearly all actives have a fitted effect of over 45% in size; also: potency is read from the fitted curve at half-maximal effect
Method in brief: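 After the 460/530 nm beta-lactamase read, CellTiter-Glo was added to the same wells and luminescence measured after 30 min at room temperature, giving viability of p53RE-bla cells treated 16 h with compounds plus microsomes and NADPH.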

[7] = p53 small molecule agonists, cell-based qHTS assay: qHTS cell viability counter screen (AID 1963581); also: nearly all actives have a fitted effect of over 45% in size
Method in brief: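 Cytotoxicity read-out: ATP-based luminescence (CellTiter-Glo, 30 min RT) measured in the same wells as the p53 reporter assay, HCT-116 p53RE-bla cells, 16 h compound exposure at 37 C.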

[8] = cAMP Responsive Elements (CRE) small molecule agonists, cell-based qHTS assay (AID 1963590)
Method in brief: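 Beta-lactamase reporter readout: LiveBLAzer B/G FRET substrate, 2 h at room temperature, added after 3 h compound treatment of CRE-bla HEK 293T cells at 37 C/5% CO2.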

[9] = cAMP Responsive Elements (CRE) small molecule antagonists, cell-based qHTS assay (AID 1963591; active = well fitted inhibition curve with a large enough effect in the signal ratio in the repeat runs, not every such curve was filed as active; the % refers to the signal ratio)
Method in brief: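 HEK293T CRE-bla; 18 h preincubation; compound pin-transfer; NKH477 0.25 uM final, 3 h, 37 C; LiveBLAzer FRET substrate 2 h RT.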

[10] = target: Beta-2 adrenergic receptor (Homo sapiens) (UniProt P07550); assay: Adrenergic beta2 receptor (ADRB2) small molecule agonists, cell-based qHTS assay (AID 1963593);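 also: CHO cells stably overexpressing human ADRB2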
Beta-2 adrenergic receptor (Homo sapiens), sequence (P07550 whole entry, looked up): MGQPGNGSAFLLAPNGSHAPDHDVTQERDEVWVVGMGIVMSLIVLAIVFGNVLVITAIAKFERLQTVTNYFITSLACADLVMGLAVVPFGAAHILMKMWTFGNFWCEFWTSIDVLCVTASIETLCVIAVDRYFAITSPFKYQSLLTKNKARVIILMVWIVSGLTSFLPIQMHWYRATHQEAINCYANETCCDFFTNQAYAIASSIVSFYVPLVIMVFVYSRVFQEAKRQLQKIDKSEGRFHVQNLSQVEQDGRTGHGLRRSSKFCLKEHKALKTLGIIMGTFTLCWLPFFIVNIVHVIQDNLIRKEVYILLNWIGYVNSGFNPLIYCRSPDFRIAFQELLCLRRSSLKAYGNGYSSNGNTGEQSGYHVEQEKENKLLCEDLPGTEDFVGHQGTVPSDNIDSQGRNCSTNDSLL
Method in brief: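 CHO cells stably over-expressing ADRB2 were plated overnight at 37C, then dosed with compounds plus a stimulation mix containing 100uM IBMX and 25uM Ro-20-1724 for 0.5hr at room temperature. cAMP was measured by HTRF competition, 1hr.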

[11] = target: D(2) dopamine receptor (Homo sapiens) (UniProt P14416); assay: Dopamine D2 receptor (DRD2) small molecule agonists, cell-based qHTS assay (AID 1963594); also: nearly all actives have a fitted effect of over 35% in size
D(2) dopamine receptor (Homo sapiens), sequence (P14416 whole entry, looked up): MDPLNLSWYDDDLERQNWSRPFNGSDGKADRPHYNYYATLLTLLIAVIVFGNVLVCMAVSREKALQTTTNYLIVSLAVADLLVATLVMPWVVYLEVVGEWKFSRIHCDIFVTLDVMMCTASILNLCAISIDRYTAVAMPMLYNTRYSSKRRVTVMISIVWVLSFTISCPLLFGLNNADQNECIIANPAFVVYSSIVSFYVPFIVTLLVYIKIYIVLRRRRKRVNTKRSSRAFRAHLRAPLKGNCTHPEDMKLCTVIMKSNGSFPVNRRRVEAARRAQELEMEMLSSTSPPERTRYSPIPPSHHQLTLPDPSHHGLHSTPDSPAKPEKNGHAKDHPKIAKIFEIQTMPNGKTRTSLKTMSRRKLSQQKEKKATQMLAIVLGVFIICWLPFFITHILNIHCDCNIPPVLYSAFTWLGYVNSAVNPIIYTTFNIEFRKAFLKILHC
Method in brief: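 HEK293 cells stably expressing DRD2 were cultured 24 h at 37 C, then given Ro20-1724 (0.1 mM final) and compounds for 10 min at room temperature. NKH477 (200nM) was then added for 30 min. cAMP was read by HTRF.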

[12] = p53 small molecule agonists, cell-based qHTS assay with rat liver microsomes: qHTS cell viability counter screen (AID 1963580); also: nearly all actives have a fitted effect of over 45% in size
Method in brief: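 Luminescent ATP readout (CellTiter-Glo, 30 min at room temperature) reports viability of p53RE-bla HCT-116 cells after 16 h at 37 C with test compounds under metabolic activation by rat liver microsomes and NADPH at 0.5 mg/mL final each.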

[13] = target: 5-hydroxytryptamine receptor 2A (Homo sapiens) (UniProt P28223); assay: 5-hydroxytryptamine receptor 2A (HTR2A) small molecule antagonists, cell-based qHTS assay (AID 1963586); also: nearly all actives have a fitted effect of over 45% in size
5-hydroxytryptamine receptor 2A (Homo sapiens), sequence (P28223 whole entry, looked up): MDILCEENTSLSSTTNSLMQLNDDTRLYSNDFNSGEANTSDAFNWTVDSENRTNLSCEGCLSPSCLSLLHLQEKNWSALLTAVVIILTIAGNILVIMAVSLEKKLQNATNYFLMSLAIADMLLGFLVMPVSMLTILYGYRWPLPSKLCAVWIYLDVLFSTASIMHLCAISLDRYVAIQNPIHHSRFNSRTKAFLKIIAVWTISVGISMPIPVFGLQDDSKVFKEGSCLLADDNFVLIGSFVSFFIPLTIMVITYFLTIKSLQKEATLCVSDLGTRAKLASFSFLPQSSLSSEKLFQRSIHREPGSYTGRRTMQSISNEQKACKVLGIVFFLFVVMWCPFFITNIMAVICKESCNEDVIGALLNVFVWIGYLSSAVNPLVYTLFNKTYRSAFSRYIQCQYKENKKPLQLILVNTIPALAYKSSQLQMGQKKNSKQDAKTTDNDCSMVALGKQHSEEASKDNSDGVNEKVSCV
Method in brief: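 CHO cells stably expressing human HTR2A were plated for 18 h at 37 C, then loaded with calcium dye for 1 h. Compounds were preincubated 5 min at room temperature before DOI (4 nM solution) was added. Kinetic fluorescence was read for 3 min.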

[14] = target: 5-hydroxytryptamine receptor 2A (Homo sapiens) (UniProt P28223); assay: 5-hydroxytryptamine receptor 2A (HTR2A) small molecule agonists, cell-based qHTS assay (AID 1963587); also: nearly all actives have a fitted effect of over 30% in size; also: potency is read from the fitted curve at half-maximal effect
Method in brief: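 HTR2A-CHO cells, plated 18 h at 37 C/5% CO2, dye-loaded 1 h at 37 C; compounds in DMSO added by pin tool (agonist mode). Intracellular calcium flux read as kinetic fluorescence on FDSS over 2 min at 1 s intervals.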

[15] = target: Muscarinic acetylcholine receptor M1 (Homo sapiens) (UniProt P11229); assay: Cholinergic receptor muscarinic 1 (CHRM1) small molecule agonists, cell-based qHTS assay (AID 1963589); also: nearly all actives have a fitted effect of over 35% in size
Muscarinic acetylcholine receptor M1 (Homo sapiens), sequence (P11229 whole entry, looked up): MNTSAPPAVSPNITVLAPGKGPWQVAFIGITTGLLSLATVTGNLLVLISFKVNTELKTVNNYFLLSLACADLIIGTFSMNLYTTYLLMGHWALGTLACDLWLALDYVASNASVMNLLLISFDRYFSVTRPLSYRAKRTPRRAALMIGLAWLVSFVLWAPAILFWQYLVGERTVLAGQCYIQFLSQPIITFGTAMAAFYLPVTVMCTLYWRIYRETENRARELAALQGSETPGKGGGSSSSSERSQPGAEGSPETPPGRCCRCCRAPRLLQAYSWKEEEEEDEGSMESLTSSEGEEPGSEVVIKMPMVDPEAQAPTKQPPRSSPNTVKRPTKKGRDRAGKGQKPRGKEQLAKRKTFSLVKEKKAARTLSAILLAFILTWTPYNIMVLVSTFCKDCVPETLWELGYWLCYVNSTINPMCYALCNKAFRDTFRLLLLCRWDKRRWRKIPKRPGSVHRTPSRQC
Method in brief: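 Calcium flux read-out: kinetic fluorescence at 1 sec intervals after pin-tool compound addition to dye-loaded CHRM1-CHO cells (human M1). Agonist mode; 15 concentrations tested in triplicate independent runs.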

[16] = target: Beta-2 adrenergic receptor (Homo sapiens) (UniProt P07550); assay: Adrenergic beta2 receptor (ADRB2) small molecule antagonists, cell-based qHTS assay (AID 1963592); also: series mostly up to about 92 µM; nearly all actives have a fitted effect of over 50% in size
Method in brief: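 Assay format: CHO-ADRB2 cells, 18-20hr seeding at 37C/5% CO2, then compound plus 1nM isoproterenol agonist mix for 0.5hr RT. Homogeneous time-resolved fluorescence cAMP detection after 1hr, expressed as 665/615 nm ratio.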

[17] = target: D(2) dopamine receptor (Homo sapiens) (UniProt P14416); assay: Dopamine D2 receptor (DRD2) small molecule antagonists, cell-based qHTS assay (AID 1963595; active = well fitted inhibition curve with a large enough effect in the signal ratio in the repeat runs, with a control signal flat; the % refers to the signal ratio)
Method in brief: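 DRD2-HEK293; 0.1 mM Ro20-1724; cpd 10 min RT; NKH477 200 nM + quinpirole 12 nM, 30 min RT; HTRF cAMP (cAMP-d2/anti-cAMP cryptate), 665/620 nm ratio after 1 h.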

[18] = target: Muscarinic acetylcholine receptor M1 (Homo sapiens) (UniProt P11229); assay: Cholinergic receptor muscarinic 1 (CHRM1) small molecule antagonists, cell-based qHTS assay (AID 1963588); also: nearly all actives have a fitted effect of over 40% in size
Method in brief: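 Compounds were tested at 15 concentrations in three independent runs. Dye-loaded CHRM1-CHO cells were exposed 5 min at room temperature before stimulation by acetylcholine added at 50nM. Intracellular calcium was read kinetically on FDSS for 3 min.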

[19] = p53 small molecule agonists, cell-based qHTS assay (AID 1963582; active = well fitted activation curve with a large enough effect in the signal ratio in the repeat runs, not every such curve was filed as active; the % refers to the signal ratio)
Method in brief: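 Fluorescence intensity read-out of a beta-lactamase reporter under a p53 response element. Cells were exposed to DMSO-dissolved compounds for 16 h at 37 C, then developed with FRET substrate for 2 h at RT.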

[20] = p53 small molecule agonists, cell-based qHTS assay with rat liver microsomes (AID 1963578)
Method in brief: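 Metabolic activation is supplied by rat liver microsomes with NADPH (each 0.5 mg/mL final). p53RE-bla cells incubate with compound 16 h at 37 C; reporter activity is measured by LiveBLAzer fluorescence.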

SMILES | Potency [1] | Potency [2] | Potency [3] | Potency [4] | Potency [5] | Potency [6] | Potency [7] | Potency [8] | Potency [9] | Potency [10] | Potency [11] | Potency [12] | Potency [13] | Potency [14] | Potency [15] | Potency [16] | Potency [17] | Potency [18] | Potency [19] | Potency [20]
O=C1CC2(CCCC2)CC(=O)N1CCCCN1CCN(c2ncccn2)CC1 | inactive | inactive | inactive | inactive | inactive | inactive | inactive | inactive | inactive | inactive | inactive | – | – | – | – | – | – | – | – | –
CCC(C)c1ccccc1O (centres undefined) | inactive | inactive | inactive | inactive | inactive | inactive | – | inactive | inactive | inactive | inactive | inactive | inactive | inactive | inactive | inactive | inactive | – | – | –
CN(Cc1cnc2nc(N)nc(N)c2n1)c1ccc(C(=O)N[C@@H](CCC(=O)O)C(=O)O)cc1 | inactive | inactive | inactive | inactive | inactive | inactive | – | inactive | inactive | inactive | inactive | inactive | – | – | – | inactive | inactive | – | – | –
CC(C)OC(=O)C(C)(C)Oc1ccc(C(=O)c2ccc(Cl)cc2)cc1 | inactive | 61.1 µM (active) and inactive | inactive | inactive | inactive | inactive | inactive | inactive | inactive | – | inactive | – | – | – | – | inactive | inactive | – | – | –
CCCCC(CC)COC(C)=O (centres undefined) | inactive | inactive | inactive | inactive | inactive | – | inactive | inactive | inactive | inactive | inactive | inactive | inactive | inactive | inactive | inactive | inactive | inactive | – | –
N[C@@H](Cc1c[nH]c2ccccc12)C(=O)O | inactive | inactive | inactive | inactive | inactive | – | inactive | inactive | inactive | inactive | inactive | inactive | inactive | 34.7 µM (active) and inactive | inactive | inactive | inactive | inactive | – | –
COc1ccc(OC)c(C(O)CNC(=O)CN)c1 (centres undefined) | inactive | inactive | inactive | inactive | inactive | – | inactive | – | inactive | inactive | inactive | – | inactive | inactive | inactive | inactive | inactive | inactive | inactive | –
Cc1ccc(C(=O)c2cc(O)c(O)c([N+](=O)[O-])c2)cc1 | 30.6 µM (active) | inactive | inactive | inactive | – | 45.8 µM (active) and inactive | inactive | – | – | inactive | inactive | inactive | inactive | inactive | inactive | inactive | inactive | inactive | inactive | inactive
